# Source: PubChem
# SRC1 inh: inhibits human SRC1 coactivator. 360,000 tested, 0.12% active. HEK293 GAL4-SRC1 luciferase reporter, luminescence. Q15788. inhibition, % at 3.6 µM;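 active = inhibition above the campaign mean plus 3 SD, with each screening campaign given its own cutoff, cut at about 60% in these data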;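 also: 0% = DMSO treated cells and 100% = gossypol at 36 µM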
# Target sequence (Q15788 whole entry, looked up, the tested form may be a part): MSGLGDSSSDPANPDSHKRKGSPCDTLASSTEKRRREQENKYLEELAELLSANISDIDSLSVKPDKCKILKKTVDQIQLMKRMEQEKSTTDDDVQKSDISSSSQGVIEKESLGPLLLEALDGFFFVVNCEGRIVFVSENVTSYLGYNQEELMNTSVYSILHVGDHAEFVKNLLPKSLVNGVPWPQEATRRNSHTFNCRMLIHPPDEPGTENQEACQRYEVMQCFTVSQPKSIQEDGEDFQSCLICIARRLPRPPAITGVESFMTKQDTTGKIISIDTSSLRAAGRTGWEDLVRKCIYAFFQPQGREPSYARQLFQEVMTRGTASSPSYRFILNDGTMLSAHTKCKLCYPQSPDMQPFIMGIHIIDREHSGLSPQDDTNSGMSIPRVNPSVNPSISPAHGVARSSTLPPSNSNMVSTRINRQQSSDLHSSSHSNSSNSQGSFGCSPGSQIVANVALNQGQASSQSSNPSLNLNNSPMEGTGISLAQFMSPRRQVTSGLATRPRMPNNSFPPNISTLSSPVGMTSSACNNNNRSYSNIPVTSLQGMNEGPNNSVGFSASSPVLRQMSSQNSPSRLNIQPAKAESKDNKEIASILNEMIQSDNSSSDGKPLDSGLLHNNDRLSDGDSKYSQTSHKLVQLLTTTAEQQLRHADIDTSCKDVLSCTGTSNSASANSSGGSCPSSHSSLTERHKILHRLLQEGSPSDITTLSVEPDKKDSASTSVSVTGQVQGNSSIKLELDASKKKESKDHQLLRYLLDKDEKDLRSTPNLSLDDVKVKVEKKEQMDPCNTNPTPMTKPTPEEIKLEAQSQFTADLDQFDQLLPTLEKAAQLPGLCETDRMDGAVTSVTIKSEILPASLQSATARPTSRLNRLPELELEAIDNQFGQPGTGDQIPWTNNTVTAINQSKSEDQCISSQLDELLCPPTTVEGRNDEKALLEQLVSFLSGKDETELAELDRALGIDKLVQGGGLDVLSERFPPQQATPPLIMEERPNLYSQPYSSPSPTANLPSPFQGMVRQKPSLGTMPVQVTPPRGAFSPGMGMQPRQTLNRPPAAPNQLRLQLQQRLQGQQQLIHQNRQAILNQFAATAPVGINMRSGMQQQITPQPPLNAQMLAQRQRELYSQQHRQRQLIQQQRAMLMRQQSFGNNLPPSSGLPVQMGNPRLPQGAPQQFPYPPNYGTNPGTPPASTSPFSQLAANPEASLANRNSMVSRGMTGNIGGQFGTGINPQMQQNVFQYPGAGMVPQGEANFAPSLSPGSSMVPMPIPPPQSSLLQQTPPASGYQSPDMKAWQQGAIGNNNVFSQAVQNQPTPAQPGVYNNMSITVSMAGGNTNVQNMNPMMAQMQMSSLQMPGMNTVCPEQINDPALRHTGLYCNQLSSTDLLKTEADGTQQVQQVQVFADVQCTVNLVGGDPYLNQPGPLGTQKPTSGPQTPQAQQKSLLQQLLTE
# SRC2 inh: human SRC2 (NCOA2) inhibition. Q15596. HEK293 GAL4-SRC2 luciferase reporter, luminescence. inhibition, % at 9 µM. 370,000 tested, 0.17% active. AID 651957;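 active = inhibition above the mean inhibition of all tested compounds plus 3 SD, set per campaign, cut at about 52% in these data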;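 also: 0% = DMSO treated cells and 100% = cells given Gossypol at 36 µM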
# Gli-Sufu block: blocks Gli-Sufu signaling in a luciferase reporter; inhibition, % at 5 µM; 340,000 tested, 0.74% active; Sufu-KO-LIGHT fibroblasts, Gli luciferase reporter luminescence;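 active = inhibition above about 55%, limit read from the data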;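 also: 0% = DMSO-treated cells and 100% = wells with medium but no cells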
# NCOA3 inh: inhibits human SRC3 coactivator; inhibition, % at 3.6 µM; 360,000 tested, 0.17% active; HEK293 GAL4-SRC3 luciferase reporter, luminescence;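 active = inhibition above a per-campaign cutoff, the mean of all compounds plus 3 SD, cut at about 60% in these data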;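 also: 0% = DMSO-treated cells and 100% = gossypol-treated cells at 36 µM; higher means less SRC3-driven luciferase light from the GAL4 reporter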
# LRH-1 inv ag: NR5A2 inverse agonism in reporter assay; HEK293T StAR-luciferase reporter, LRH-1 transfected, 24 h; inhibition, % at 3.6 µM; AID 602396; 360,000 tested, 0.13% active; O00482;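 active = inhibition above the mean inhibition of all tested compounds plus 3 SD, cut at about 73% in these data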;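 also: 0% = DMSO wells and 100% = reporter-only cells lacking LRH-1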
# NR2F2 inh: NR2F2 (human) inhibition, primary screen. HEK293T NGFI-A luciferase reporter, luminescence. AID 686940. inhibition, % at 8.6 µM. 370,000 tested, 0.7% active. P24468;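 active = inhibition above a per-plate cutoff, mean inhibition of test wells between control levels plus 3 SD, cut at about 38% in these data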;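 also: cells cotransfected with COUP-TFII expression vector driving the NGFI-A reporter; 0% = median of COUP-TF2 test wells and 100% = reporter-only cells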
# VP16 Luc counter: VP16 inhibition counter-screen for COUP-TFII. inhibition, % at 8.5 µM. shares compounds with NR2F2 inh. 2,500 tested, 25% active. AID 687007. HEK293 Gal4-VP16 luciferase reporter, luminescence; in the data active = inhibition above about 13%
# COUP-TFII conf: COUP-TFII (NR2F2) inhibition, confirmation assay | 2,500 tested, 45% active | HEK293 NGFI-A luciferase reporter, luminescence | shares compounds with NR2F2 inh | inhibition, % at 8.5 µM;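 active = mean inhibition over three repeats above a set limit taken from the earlier primary screen, cut at about 38% in these data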;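 also: 100% = cells given the luciferase reporter alone without the COUP-TF2 vector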
# * hit, by the source's call; . = not tested or not shown. A selection: hits, their analogues and other compounds. The true share with any hit is near 1.3%.
SMILES,SRC1 inh,SRC2 inh,Gli-Sufu block,NCOA3 inh,LRH-1 inv ag,NR2F2 inh,VP16 Luc counter,COUP-TFII conf
COC(=O)c1ccc(N2C(c3ccsc3)=Cc3cc4c(cc3C2CC(=O)c2ccco2)OCO4)cc1 (stereo unspecified),.,23,.,.,28,43*,-1,8
COc1cc(NC(=O)c2ccccn2)cc(OC)c1OC,-11,20,-18,15,14,-1,.,.
C[C@@H]1ON(C)[C@H]2C[C@H]3c4[nH]c5c(-c6ccc7c(c6)OCO7)cccc5c4CCN3C(=O)[C@@H]12,.,-7,.,.,.,-9,.,.
Nc1nnc(-c2cc3ccccc3oc2=O)s1,-66,-50,-29,-48,-82,-26,.,.
CC(C)(C)c1ccc(Oc2ccc(NC(=O)c3ccco3)cn2)cc1,-2,41,16,32,-7,43*,29*,59*
COC[C@@H]1CCCN1c1cccc2c1S(=O)(=O)N1CC[C@@H](C1)O2,.,17,.,.,.,-35,.,.
CCN(CC)c1ccc(C(=O)NNC(=O)CCl)cc1,-61,-3,-40,-8,5,5,.,.
COc1cccc(CNc2ncnc3ccc(-c4c(C)noc4C)cc23)c1,35,-1,17,38,21,-49,.,.
CCn1c(COc2c(C)cccc2C)nnc1SCC(=O)N1CCN(c2ccccc2)CC1,24,24,-19,5,19,33,.,.
COc1cccc(CNc2nc3cc(-c4cnn(Cc5ccccc5)c4)sc3c(=O)n2C)c1,14,-7,.,34,44,79*,17*,54*
Nc1[nH]c(C(=O)c2ccc(Br)cc2)c(-c2ccc(Br)cc2)c1C(=O)N1CCCCC1,.,.,.,.,.,15,.,.
Cn1nc(C(C)(C)C)cc1C(=O)N1CCCCC1c1cc(C(=O)NCc2ccc(F)cc2)no1 (stereo unspecified),4,1,.,-4,17,38*,3,17
C#CC[N+]1(CC#Cc2ccccc2)CCCCC1,-54,6,11,18,-3,-11,.,.
CCCCN1/C(=C/c2cccc[n+]2C)Sc2cc(NC(C)=O)ccc21,-12,4,10,-21,-9,-6,.,.
O=C(Nc1cccc(O)c1)c1cc(-c2ccccc2Cl)on1,-19,31,-29,-9,-10,60*,-12,10
Nc1cccc(-c2cc3ccccc3oc2=O)c1,16,46,4,21,9,57*,8,7
Cc1nc2ccccc2c2oc(C(=O)NCC3COc4ccccc4O3)cc12 (stereo unspecified),-5,31,20,15,33,31,.,.
Oc1ccc(CCNc2ncnc3ccc(Cl)cc23)cc1,64*,37,61*,58,47,80*,7,64*
CN1Cc2sc(NC(=S)NC(=O)c3ccccc3)c(C#N)c2CC1(C)C,.,43,60*,.,.,40*,7,69*
COc1ccc(C(=O)Nc2ccc3c(c2)C(=O)c2ccccc2C3=O)cc1OC,-6,-34,-32,-4,-34,-3,.,.
Nc1ccc(-c2ncc(-c3ccccc3)o2)cc1,21,80*,24,15,34,79*,72*,62*
CCOC(=O)[C@@]12CN(C(=O)OC(C)(C)C)CC=C1N(Cc1ccc(OC)cc1)C(=O)[C@H]2CC(=O)NCC1CCCCC1,.,-2,.,.,.,13,.,.
